Not all results are given here.
aSyn UTR act: Activators working through SNCA 5'UTR binding (MLPCN); AID 1814; activity score, % (tested at 7.5 µM), hits read low; alpha-synuclein 5'UTR reporter, activators screen; actives 7.1% (n = 300,000); in the data active = activity score below about -60%
The depositor's hits bear a star.

SMILES | aSyn UTR act
COc1cccc(Nc2nc(-c3sc(C)nc3C)cs2)c1 | -103.2*
CCOC(=O)c1sc(-c2ccccn2)nc1C | -125.5*
O=c1[nH]nc(Cc2ccc3ccccc3n2)c2ccccc12 | -70.8*
NNC(=S)Nc1ccccc1Cl | -185.5*
O=C(NC(=S)Nc1cccc2cccnc12)c1cccs1 | -63.4*
CCS(=O)(=O)c1ncc(Cl)c(C(=O)Nc2ccc(S(=O)(=O)N3CCCC(C)C3)cc2)n1 (stereo not drawn) | 72.2
CCCN1CCC(NC(=S)Nc2ccc([N+](=O)[O-])cc2)CC1 | -80.4*
CCOC(=O)c1sc(=NC(=O)c2cccc(OC)c2)n(C)c1C | -182.6*
Cc1cccc(-c2cc3nc(-c4ccccc4)cc(=O)n3[nH]2)c1 | -103.2*
CC1CC(c2ccccc2)=Nc2ccccc2N1 (stereo not drawn) | -100.5*
COC(=O)c1c(C)[nH]c(C(=O)/C=C/c2cccc(Cl)c2)c1C | -232.1*
